Experiment [1] has as its target Thyrotropin-releasing hormone receptor (Homo sapiens) (UniProt P34981). Briefly: qHTS assay to identify small molecule agonists of the thyrotropin-releasing hormone receptor (TRHR) signaling pathway (AID 1346891; calls by dose curve; note: series mostly up to about 58 µM). The method, boiled down: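 Intracellular calcium rise, read as fluorescence every second for 3 min, served as the agonist signal in dye-loaded HEK293 cells expressing TRHR; each compound ran at 15 concentrations in triplicate.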

A short description of experiment [2]: Human pregnane X receptor (PXR) small molecule agonists, qHTS cell viability counter screen (AID 1346977). Note: nearly all actives have a fitted effect of over 50% in size. In a few lines:
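PXR-Luc HepG2, 2,000 cells/well, 5% charcoal-stripped FBS; 5hr settle; cpd 24hr, 37C/5% CO2; CellTiter-Fluor at 23hr, read 1hr later (fluorescence).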

Experiment [3] in a line: Caspase-3/7 induction in HepG2 cells by small molecules, qHTS assay (AID 1346978). Note: nearly all actives have a fitted effect of over 15% in size. In a few lines:
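Caspase-3/7 induction was measured by Caspase-Glo 3/7 luminescence (30 min, room temperature) after a 17 hr compound exposure of wild-type HepG2 cells seeded at 2,000 per well and pre-incubated 5 hr.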

Experiment [4] in a line: Caspase-3/7 induction in CHO-K1 cells by small molecules, qHTS cell viability counter screen (AID 1346979). Note: nearly all actives have a fitted effect of over 35% in size. Note: potency is the fitted concentration of half-maximal effect. In a few lines: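 Cells (CHO-K1, wild type) are plated at 1,500 per well and incubated 5hr. Test compounds in DMSO are then pinned in, followed by 16hr at 37C and 5% CO2. Viability is read by CellTiter-Fluor fluorescence after 1hr.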
Experiment [5] is described as follows: Caspase-3/7 induction in CHO-K1 cells by small molecules, qHTS assay (AID 1346980). Note: nearly all actives have a fitted effect of over 15% in size. Note: potency is the fitted concentration of half-maximal effect. The method, boiled down:
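Luminescent Caspase-Glo 3/7 read (30min, room temperature) quantified apoptosis induction. Cells were wild-type CHO-K1, treated with compound for 17hr at 37 C and 5% CO2.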

A short description of experiment [6]: Caspase-3/7 induction in HepG2 cells by small molecules, qHTS cell viability counter screen (AID 1346981). Note: series mostly up to about 92 µM; nearly all actives have a fitted effect of over 30% in size. The method, boiled down: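 In this quantitative HTS counter screen, compounds delivered in DMSO were left on unmodified HepG2 cells for 16 hr at 37 C. Viability was then determined fluorometrically with CellTiter-Fluor, in parallel with caspase-3/7 induction in the same wells.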

Experiment [7] concerns the target Nuclear receptor subfamily 1 group I member 2 (Homo sapiens) (UniProt O75469). Briefly: Human pregnane X receptor (PXR) small molecule agonists, qHTS assay (AID 1346982). Note: nearly all actives have a fitted effect of over 35% in size. Note: potency is the fitted concentration of half-maximal effect. In a few lines: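 Reporter HepG2 cells expressing PXR-Luc are cultured in charcoal-stripped FBS (5%), treated with compounds for 24 hr at 37 C, and assayed by ONE-Glo luminescence after 30 min at room temperature.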

Experiment [8] addresses Cytochrome P450 2C19 (Homo sapiens) (UniProt P33261). Briefly: Cytochrome P450 Family 2 Subfamily C Member 19 (CYP2C19) small molecule antagonists: luciferase reporter qHTS assay (AID 1671197). Note: nearly all actives have a fitted effect of over 65% in size. Note: potency is the fitted concentration of half-maximal effect. In a few lines:
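Compounds were tested on CYP2C19 activity via proluciferin conversion to luciferin. The 37C, 1 h reaction followed NADPH addition; detection reagent stopped it.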

Experiment [9] addresses Cytochrome P450 2C9 (Homo sapiens) (UniProt P11712). Briefly: Cytochrome P450 Family 2 Subfamily C Member 9 (CYP2C9) small molecule antagonists: luciferase reporter qHTS assay (AID 1671198). Note: nearly all actives have a fitted effect of over 50% in size. Note: potency is the fitted concentration of half-maximal effect. The method, boiled down:
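Enzyme-substrate mix preincubated with compound 10 min at room temperature; reaction started with NADPH regeneration solution, 1 h 37C. Luminescent luciferin product read after 20 min detection reagent.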

The target in experiment [10] is Cytochrome P450 1A2 (Homo sapiens) (UniProt P05177). Briefly: Cytochrome P450 Family 1 Subfamily A Member 2 (CYP1A2) small molecule antagonists: luciferase reporter qHTS assay (AID 1671199). Note: nearly all actives have a fitted effect of over 50% in size. Note: potency is the fitted concentration of half-maximal effect. In a few lines: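 Steps: enzyme-substrate mix dispensed; test compounds and furafylline control pinned in; 10 min room temperature; NADPH regeneration solution added, 1 h; reaction stopped with luciferin detection reagent; luminescence read after 20 min.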
Chain of Cytochrome P450 1A2 (Homo sapiens) (P05177 whole entry, looked up): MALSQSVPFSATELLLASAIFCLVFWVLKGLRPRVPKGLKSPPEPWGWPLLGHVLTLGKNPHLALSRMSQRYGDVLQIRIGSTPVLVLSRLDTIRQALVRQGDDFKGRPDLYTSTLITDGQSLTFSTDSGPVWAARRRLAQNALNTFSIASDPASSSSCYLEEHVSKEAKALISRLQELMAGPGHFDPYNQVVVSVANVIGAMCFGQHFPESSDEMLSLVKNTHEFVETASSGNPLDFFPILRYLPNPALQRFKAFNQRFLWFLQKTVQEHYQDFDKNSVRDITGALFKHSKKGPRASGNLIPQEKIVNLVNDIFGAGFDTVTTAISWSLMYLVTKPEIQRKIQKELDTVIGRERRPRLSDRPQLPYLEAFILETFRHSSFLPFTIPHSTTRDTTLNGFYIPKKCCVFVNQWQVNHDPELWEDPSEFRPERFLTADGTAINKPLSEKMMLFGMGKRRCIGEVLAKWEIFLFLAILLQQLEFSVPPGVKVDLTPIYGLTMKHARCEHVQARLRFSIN

Experiment [11] addresses Voltage-gated inwardly rectifying potassium channel KCNH2 (Homo sapiens) (UniProt Q12809). Briefly: Human Ether-a-go-go-Related Gene (hERG) channel small molecule antagonists: fluorescence cell-based qHTS assay (AID 1671200).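 Note: hERG-expressing U2OS cells given a thallium stimulus after FluxOR II dye loading; series mostly up to about 77 µM; nearly all actives have a fitted effect of over 50% in size.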 The method, boiled down:
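Channel function was assessed by thallium flux. Cells seeded the previous day and kept at 37 C took up FluxOR II dye over 1 h in the dark at room temperature, then sat another 10 min before stimulation.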

Experiment [12] concerns the target Cytochrome P450 3A4 (Homo sapiens) (UniProt P08684). Briefly: Cytochrome P450 Family 3 Subfamily A Member 4 (CYP3A4) small molecule antagonists: luciferase reporter qHTS assay (AID 1671201). Note: nearly all actives have a fitted effect of over 50% in size. Note: potency is the fitted concentration of half-maximal effect. In a few lines: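 Compounds in DMSO were pin-transferred onto CYP3A4 enzyme-substrate mix and held 10 min at room temperature. NADPH regenerating solution started the reaction for 1 h; luciferin detection reagent stopped it, and luminescence was read after 20 min.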

The target of experiment [13] is Cytochrome P450 2D6 (Homo sapiens) (UniProt P10635). Briefly: Cytochrome P450 Family 2 Subfamily D Member 6 (CYP2D6) small molecule antagonists: luciferase reporter qHTS assay (AID 1671196). Note: nearly all actives have a fitted effect of over 50% in size. Note: potency is the fitted concentration of half-maximal effect. In a few lines: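 Test chemicals meet CYP2D6 plus proluciferin substrate (10 min, RT); NADPH regenerating solution then drives turnover for 1 h. Detection reagent halts the reaction; luminescence measured after 20 min.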
Chain of Cytochrome P450 2D6 (Homo sapiens) (P10635 whole entry, looked up): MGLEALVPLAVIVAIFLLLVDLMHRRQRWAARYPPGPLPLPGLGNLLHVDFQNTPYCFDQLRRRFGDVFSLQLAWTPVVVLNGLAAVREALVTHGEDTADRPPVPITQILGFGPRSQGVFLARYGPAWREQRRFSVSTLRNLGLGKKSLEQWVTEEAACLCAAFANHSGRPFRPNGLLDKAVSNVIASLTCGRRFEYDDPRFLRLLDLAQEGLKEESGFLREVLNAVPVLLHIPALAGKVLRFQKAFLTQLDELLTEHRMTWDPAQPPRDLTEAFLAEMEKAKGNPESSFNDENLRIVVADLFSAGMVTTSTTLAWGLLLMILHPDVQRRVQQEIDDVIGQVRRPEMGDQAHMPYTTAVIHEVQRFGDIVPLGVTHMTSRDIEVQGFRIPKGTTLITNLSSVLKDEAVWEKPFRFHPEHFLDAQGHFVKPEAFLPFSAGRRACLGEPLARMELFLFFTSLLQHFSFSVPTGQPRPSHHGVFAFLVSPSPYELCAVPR

The target in experiment [14] is Nuclear receptor subfamily 1 group I member 2 (Rattus norvegicus) (UniProt Q9R1A7). Briefly: Rat pregnane X receptor (rPXR) activation by small molecules, qHTS assay (AID 1346983). Note: nearly all actives have a fitted effect of over 20% in size. Note: potency is the fitted concentration of half-maximal effect. Particulars: rPXR luciferase reporter cells, One-Glo luminescence, 24 h; max activation: stronger effect = higher value. In a few lines: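 Luminescent readout (One-Glo luciferase, 30 min room temperature) followed 24 hr compound treatment at 37 C of rPXR cells plated 2,000 per well and preincubated 5hr; qHTS format with compounds delivered in DMSO.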
Chain of Nuclear receptor subfamily 1 group I member 2 (Rattus norvegicus) (Q9R1A7 whole entry, looked up): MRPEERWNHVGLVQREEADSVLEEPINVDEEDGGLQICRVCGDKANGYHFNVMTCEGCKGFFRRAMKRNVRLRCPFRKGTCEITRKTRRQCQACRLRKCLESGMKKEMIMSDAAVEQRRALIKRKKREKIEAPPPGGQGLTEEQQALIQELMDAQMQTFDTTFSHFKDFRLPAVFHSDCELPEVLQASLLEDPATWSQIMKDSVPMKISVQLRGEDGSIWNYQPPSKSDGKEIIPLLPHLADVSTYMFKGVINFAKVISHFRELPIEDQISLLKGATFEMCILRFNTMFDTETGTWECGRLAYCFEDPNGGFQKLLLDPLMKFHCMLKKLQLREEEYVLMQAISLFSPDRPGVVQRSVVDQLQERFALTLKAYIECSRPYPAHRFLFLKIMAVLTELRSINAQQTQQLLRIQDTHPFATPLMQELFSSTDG

Experiment [15] has as its target Nuclear receptor subfamily 1 group I member 2 (Homo sapiens) (UniProt O75469). Briefly: CYP3A4 induction through human pregnane X receptor (PXR) by small molecules, qHTS assay (AID 1346984). Note: nearly all actives have a fitted effect of over 40% in size. In a few lines:
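Induction measured in HepG2-based DPX-2 cells co-expressing human PXR and a CYP3A4 promoter-driven luciferase. After a 24-hour compound exposure, cells received CYP3A4 luciferin substrate at 3uM final for 3 hours, and light output was then recorded.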

Where “and” joins values, the source holds several entries; their conditions need not be identical. Equal entries are not always repeated. Results filed as inconclusive are left out. Some compounds were tested as several samples or in several runs, with calls that do not always agree. Calls of active or inactive are those of the source. Unless noted, calls come from the whole dose curve; as a rule, active = well fitted curve in the direction sought with a large enough effect in the repeat runs; inconclusive = weak or mixed curves; inactive = no such curve, though single readings can be large; an effect the other way counts as inactive or inconclusive.
% is set by controls: 0 for no effect and ±100 for the full control effect.

Chain of Thyrotropin-releasing hormone receptor (Homo sapiens) (P34981 whole entry, looked up): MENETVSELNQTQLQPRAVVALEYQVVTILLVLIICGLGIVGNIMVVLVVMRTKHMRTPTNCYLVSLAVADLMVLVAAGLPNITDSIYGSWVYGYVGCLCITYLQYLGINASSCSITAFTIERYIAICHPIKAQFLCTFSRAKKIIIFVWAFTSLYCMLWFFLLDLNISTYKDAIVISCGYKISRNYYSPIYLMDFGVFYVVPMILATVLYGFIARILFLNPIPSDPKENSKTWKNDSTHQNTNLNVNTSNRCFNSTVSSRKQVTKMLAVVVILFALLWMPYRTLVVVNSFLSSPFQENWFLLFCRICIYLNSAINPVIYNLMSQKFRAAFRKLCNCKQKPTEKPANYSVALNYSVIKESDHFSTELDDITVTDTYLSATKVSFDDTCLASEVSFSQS
Chain of Cytochrome P450 3A4 (Homo sapiens) (P08684 whole entry, looked up): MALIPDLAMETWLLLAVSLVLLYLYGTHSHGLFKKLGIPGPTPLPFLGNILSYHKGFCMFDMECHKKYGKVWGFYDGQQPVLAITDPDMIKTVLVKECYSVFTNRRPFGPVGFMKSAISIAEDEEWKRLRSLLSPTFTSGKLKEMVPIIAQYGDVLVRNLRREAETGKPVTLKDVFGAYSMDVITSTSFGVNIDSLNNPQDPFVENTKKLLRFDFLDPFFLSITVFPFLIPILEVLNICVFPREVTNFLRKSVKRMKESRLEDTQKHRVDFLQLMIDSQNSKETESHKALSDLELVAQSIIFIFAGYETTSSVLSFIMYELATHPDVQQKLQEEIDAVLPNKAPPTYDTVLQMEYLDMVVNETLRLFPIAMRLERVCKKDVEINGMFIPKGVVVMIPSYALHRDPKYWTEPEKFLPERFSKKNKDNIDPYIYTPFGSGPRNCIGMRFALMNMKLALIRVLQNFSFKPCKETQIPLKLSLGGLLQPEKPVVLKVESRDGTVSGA
Chain of Nuclear receptor subfamily 1 group I member 2 (Homo sapiens) (O75469 whole entry, looked up): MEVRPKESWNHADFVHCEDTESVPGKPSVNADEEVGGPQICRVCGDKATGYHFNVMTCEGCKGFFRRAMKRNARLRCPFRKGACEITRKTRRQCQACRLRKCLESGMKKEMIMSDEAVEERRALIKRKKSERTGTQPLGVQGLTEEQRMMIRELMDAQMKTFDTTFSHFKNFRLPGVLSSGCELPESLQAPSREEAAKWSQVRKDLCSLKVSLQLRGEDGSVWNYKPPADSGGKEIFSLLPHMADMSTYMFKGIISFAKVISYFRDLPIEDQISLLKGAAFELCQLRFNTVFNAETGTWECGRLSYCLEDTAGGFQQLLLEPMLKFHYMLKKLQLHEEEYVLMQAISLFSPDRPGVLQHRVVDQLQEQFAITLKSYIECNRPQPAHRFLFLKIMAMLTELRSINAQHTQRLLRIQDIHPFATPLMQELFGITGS
Chain of Cytochrome P450 2C19 (Homo sapiens) (P33261 whole entry, looked up): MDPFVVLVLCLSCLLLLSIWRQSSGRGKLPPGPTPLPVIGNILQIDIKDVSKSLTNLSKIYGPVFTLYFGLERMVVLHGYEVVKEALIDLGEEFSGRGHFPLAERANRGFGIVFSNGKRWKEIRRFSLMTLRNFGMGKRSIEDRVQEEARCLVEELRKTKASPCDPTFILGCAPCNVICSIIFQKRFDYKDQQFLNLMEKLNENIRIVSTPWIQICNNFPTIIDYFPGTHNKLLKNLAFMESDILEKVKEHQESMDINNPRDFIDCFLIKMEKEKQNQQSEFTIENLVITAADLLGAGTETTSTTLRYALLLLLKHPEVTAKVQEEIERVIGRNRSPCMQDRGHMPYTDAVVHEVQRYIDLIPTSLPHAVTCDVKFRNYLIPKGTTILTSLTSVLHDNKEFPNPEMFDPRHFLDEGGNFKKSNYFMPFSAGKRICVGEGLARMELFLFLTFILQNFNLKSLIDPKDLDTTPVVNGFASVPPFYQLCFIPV
Chain of Cytochrome P450 2C9 (Homo sapiens) (P11712 whole entry, looked up): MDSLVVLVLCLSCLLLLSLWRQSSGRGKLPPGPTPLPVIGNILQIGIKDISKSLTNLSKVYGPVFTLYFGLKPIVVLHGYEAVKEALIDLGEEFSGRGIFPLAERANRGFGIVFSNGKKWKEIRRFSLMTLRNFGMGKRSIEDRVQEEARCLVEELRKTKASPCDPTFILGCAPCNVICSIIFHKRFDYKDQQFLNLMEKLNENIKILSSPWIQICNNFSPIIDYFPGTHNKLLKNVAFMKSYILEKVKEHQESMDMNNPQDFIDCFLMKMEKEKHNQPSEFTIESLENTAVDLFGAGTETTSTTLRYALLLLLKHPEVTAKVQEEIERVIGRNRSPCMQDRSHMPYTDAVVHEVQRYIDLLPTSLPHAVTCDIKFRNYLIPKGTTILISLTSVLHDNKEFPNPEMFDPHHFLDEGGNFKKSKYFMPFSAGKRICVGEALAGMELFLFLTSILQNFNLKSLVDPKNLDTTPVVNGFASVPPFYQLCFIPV
Chain of Voltage-gated inwardly rectifying potassium channel KCNH2 (Homo sapiens) (Q12809 whole entry, looked up): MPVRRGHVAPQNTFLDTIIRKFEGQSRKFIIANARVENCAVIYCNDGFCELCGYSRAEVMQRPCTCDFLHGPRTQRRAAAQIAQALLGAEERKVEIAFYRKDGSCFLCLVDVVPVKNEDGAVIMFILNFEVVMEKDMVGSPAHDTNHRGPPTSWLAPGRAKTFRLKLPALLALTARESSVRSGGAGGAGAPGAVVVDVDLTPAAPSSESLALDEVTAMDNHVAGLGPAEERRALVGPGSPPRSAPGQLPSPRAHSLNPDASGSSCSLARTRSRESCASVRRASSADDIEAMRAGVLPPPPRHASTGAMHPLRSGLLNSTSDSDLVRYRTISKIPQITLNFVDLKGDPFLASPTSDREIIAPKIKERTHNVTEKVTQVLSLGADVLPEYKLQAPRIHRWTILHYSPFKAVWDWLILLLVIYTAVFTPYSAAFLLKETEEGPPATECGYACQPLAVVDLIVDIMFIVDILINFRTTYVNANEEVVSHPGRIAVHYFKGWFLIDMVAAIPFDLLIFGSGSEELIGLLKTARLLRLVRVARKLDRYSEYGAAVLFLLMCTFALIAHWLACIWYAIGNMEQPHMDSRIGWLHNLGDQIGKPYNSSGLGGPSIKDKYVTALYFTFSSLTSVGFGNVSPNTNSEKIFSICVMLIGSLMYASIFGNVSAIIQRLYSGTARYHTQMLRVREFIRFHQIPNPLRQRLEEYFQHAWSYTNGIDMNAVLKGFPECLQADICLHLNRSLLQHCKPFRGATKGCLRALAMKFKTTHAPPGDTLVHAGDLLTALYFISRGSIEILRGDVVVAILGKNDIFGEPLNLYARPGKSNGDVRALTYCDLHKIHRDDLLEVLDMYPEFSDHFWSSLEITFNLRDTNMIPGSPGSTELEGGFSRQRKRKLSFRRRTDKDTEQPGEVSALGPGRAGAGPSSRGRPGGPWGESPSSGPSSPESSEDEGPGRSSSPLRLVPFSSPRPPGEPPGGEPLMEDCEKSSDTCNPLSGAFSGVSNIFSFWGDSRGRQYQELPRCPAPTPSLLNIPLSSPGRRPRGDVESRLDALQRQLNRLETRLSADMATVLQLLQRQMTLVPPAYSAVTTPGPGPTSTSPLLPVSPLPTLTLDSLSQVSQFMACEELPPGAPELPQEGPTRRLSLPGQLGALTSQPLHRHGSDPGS

As to `Cc1cc(Cc2ccc(N)c(C)c2)ccc1N`, the Potency result in [1], in experiment [2], in [3], in [4], in [5] and in [6] was “inactive” each time. Moreover, the Potency result in experiment [11] is “inactive”. In addition, the Potency was 61.1 µM (active) in experiment [7]; 3.56 µM (active) and 5.03 µM (active) in experiment [8]; 6.33 µM (active) and 25.2 µM (active) in experiment [9]; 6.33 µM (active) and 14.2 µM (active) in experiment [10]; 894 nM (active) and 2.52 µM (active) in experiment [12].
As for `CCCCCCCCCC(=O)O`, the Potency result in [1], in experiment [3], in [4], in experiment [5], in experiment [6] and in experiment [7] was “inactive” in each case. Further, the Potency result in [13], in experiment [8], in experiment [10], in [11] and in [12] was “inactive” in each case. For the same compound, the Potency in experiment [9] is 74.8 µM (active).
For `Cc1ccc(N)c(S(=O)(=O)O)c1`, the Potency result in experiment [1], in experiment [3], in [4], in experiment [5], in [6] and in experiment [7] was “inactive” each time. Also, the Potency entry in [13], in [11] and in [12] was “inactive” each time. Also, the Potency is 71.9 µM (active) and inactive in experiment [8]; 45.4 µM (active) in [9].
As for `C=C1C2CCC(C2)C1(C)C` (stereo unspecified), the Potency result in experiment [1], in [3], in [4], in [5], in [6] and in experiment [7] was “inactive” throughout. In addition, the Potency result in [13], in [8], in experiment [9], in experiment [11] and in [12] was “inactive” each time.
For the compound `COC(=O)Nc1nc2ccc(Sc3ccccc3)cc2[nH]1`, the Potency result in [1], in experiment [2], in experiment [3], in [6], in experiment [13] and in experiment [11] was “inactive” each time. The Potency entry in [12] is “inactive”. The Potency is 30.6 µM (active) and 10.6 µM (active) in experiment [4]; 54.5 µM (active) in [5]; 1.26 µM (active) in experiment [14]; 25.2 µM (active) and inactive in experiment [8]; 12.6 µM (active) in [10].
For the compound `S=c1nc[nH]c2nc[nH]c12`, the Potency result in experiment [1], in experiment [2], in [3], in experiment [4], in [5] and in experiment [7] was “inactive” in each case. For the same compound, the Potency result in experiment [13], in [10], in experiment [11] and in experiment [12] was “inactive” throughout. Also, the max activation in [14] is -6.82% (inactive). For the same compound, the compound was called inactive in experiment [15]. Besides, the Potency is 69.2 µM (active) and 30.9 µM (active) in experiment [8]; 34.7 µM (active) in experiment [9].
As to `CCCCOCCOCCOC(=O)CCCCC(=O)OCCOCCOCCCC`, the Potency entry in [1], in experiment [2], in experiment [3], in [4], in [5] and in experiment [6] was “inactive” in each case. In addition, the Potency result in experiment [7], in experiment [10] and in [11] was “inactive” throughout. Further, the Potency in [8] was 22.5 µM (active) and 22.4 µM (active); in experiment [9], 11.3 µM (active) and 17.8 µM (active); in [12], 20.1 µM (active) and 31.7 µM (active).
Regarding `C=C(C)C(=O)OCCC[Si](OC)(OC)OC`, the Potency entry in experiment [1], in [3], in [4], in experiment [5], in [6] and in experiment [10] was “inactive” each time. Besides, the Potency result in [11] was “inactive”. Besides, the Potency in [7] was 60.4 µM (active) and inactive; in experiment [13], 62.6 µM (active) and inactive; in experiment [8], 22.2 µM (active); in [9], 15.7 µM (active); in [12], 3.14 µM (active) and 63.3 µM (active).

Values taken from PubChem BioAssay (Tox21).
